Several values for one entry are separate records, joined by “and”; a condition that tells them apart may be missing. Equal entries are not always repeated. Some compounds were tested as several samples or in several runs, with calls that do not always agree. Activity calls are given as the source filed them. The calls were made as follows: active = hit-call score of the fitted dose curve at least 0.9, where 1 is the maximum; inactive = score below 0.9.
Columns and labels:
[1] = CEETOX_H295R_TESTO: CeeTox H295R High-throughput Steroidogenesis Assay for Testosterone (TESTO) (AID 2283457); conditions: actives raise or lower the signal
In short: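 H295R adrenal cells, passage ≤10, exposed to chemicals for 48 h. Testosterone in medium measured by MTBE extraction and HPLC-MS/MS against a 7-point standard curve. Bidirectional fit versus DMSO; MTT viability checked in the same wells.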

[2] = read-out: Fatty acid synthase (Homo sapiens) (UniProt P49327); assay: LTEA_HepaRG_FASN: Life Technologies and Expression Analysis (LTEA) Assay for Fatty Acid Synthase (FASN) using HepaRG (AID 2283448); conditions: mRNA level, 48 h; actives raise or lower the signal
In short: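 HepaRG, 48 h exposure, 8-pt half-log series top 100 uM, 0.5% DMSO vehicle, duplicates. Readout: FASN transcript by Fluidigm qRT-PCR; housekeeping-normalized; bidirectional curve fit vs DMSO baseline.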

[3] = read-out: Cyclin D2 (CCND2), CCND2 (gene 894); assay: LTEA_HepaRG_CCND2: Life Technologies and Expression Analysis (LTEA) Assay for Cyclin D2 (CCND2) using HepaRG (AID 2283449); conditions: mRNA level, 48 h; actives raise or lower the signal;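 also: CCND2 transcript measured by TaqMan qRT-PCR and normalised to three housekeeping genes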
In short: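 HepaRG, 48 h dosing, 8-pt half-log curve from 100 uM, 0.5% DMSO; duplicate wells. Readout: CCND2 transcript by microfluidic qRT-PCR, housekeeping-normalised; bidirectional fit vs DMSO baseline.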

[4] = read-out: Cyclin Dependent Kinase Inhibitor 1A (CDKN1A), CDKN1A (gene 1026); assay: LTEA_HepaRG_CDKN1A: Life Technologies and Expression Analysis (LTEA) Assay for Cyclin Dependent Kinase Inhibitor 1A (CDKN1A) using HepaRG (AID 2283450); conditions: mRNA level, 48 h; actives raise or lower the signal
In short: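 Differentiated HepaRG cells in serum-free induction medium, exposed 48 h in duplicate to eight half-log concentrations up to 100 uM in 0.5% DMSO. mRNA measured by TaqMan qRT-PCR, normalized to ACTB, GAPDH, POLR2A; bidirectional fit versus DMSO.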

[5] = read-out: Cyclin D1 (CCND1), CCND1 (gene 595); assay: LTEA_HepaRG_CCND1: Life Technologies and Expression Analysis (LTEA) Assay for Cyclin D1 (CCND1) using HepaRG (AID 2283451); conditions: mRNA level, 48 h; actives raise or lower the signal;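 as to AC50: TaqMan qRT-PCR transcript level normalised to ACTB GAPDH and POLR2A housekeeping genes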
In short: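 Differentiated HepaRG cells exposed 48 h in serum-free induction medium to eight half-log concentrations from 100 uM top, 0.5% DMSO, duplicates. CCND1 mRNA measured by Fluidigm TaqMan qRT-PCR, normalised to ACTB, GAPDH, POLR2A; bidirectional fit.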

[6] = read-out: catalase (CAT), CAT (gene 847); assay: LTEA_HepaRG_CAT: Life Technologies and Expression Analysis (LTEA) Assay for catalase (CAT) using HepaRG (AID 2283452); conditions: mRNA level, 48 h; actives raise or lower the signal;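 as to AC50: TaqMan qRT-PCR signal normalized to ACTB GAPDH and POLR2A housekeeping genes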
In short: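 HepaRG cells in serum-free induction medium, 0.5% DMSO vehicle, exposed 48 h in duplicate over 8 half-log concentrations from 100 uM. CAT mRNA measured by qRT-PCR, normalized to ACTB, GAPDH, POLR2A; bidirectional fit versus DMSO.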

[7] = read-out: flavin-containing dimethylaniline monooxygenases 3 (FMO3), FMO3 (gene 2328); assay: LTEA_HepaRG_FMO3: Life Technologies and Expression Analysis (LTEA) Assay for flavin-containing dimethylaniline monooxygenases 3 (FMO3) using HepaRG (AID 2283453); conditions: mRNA level, 48 h; actives raise or lower the signal;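 as to AC50: FMO3 transcript by TaqMan qRT-PCR normalized to ACTB GAPDH and POLR2A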
In short: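 Eight-point concentration-response in serum-free HepaRG cultures (top 100 uM, 0.5% DMSO, 48 h). Read-out: FMO3 mRNA level normalized to three endogenous control genes, fitted bidirectionally versus vehicle.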

[8] = read-out: Cytochrome P450 (CYP1A1), CYP1A1 (gene 1543); assay: LTEA_HepaRG_CYP1A1: Life Technologies and Expression Analysis (LTEA) Assay for Cytochrome P450 (CYP1A1) using HepaRG (AID 2283454); conditions: mRNA level, 48 h; actives raise or lower the signal
In short: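 Differentiated human HepaRG cells, after 48 h plating, exposed in duplicate for 48 h in serum-free induction medium to 8 half-log concentrations up to 100 uM in 0.5% DMSO. CYP1A1 mRNA by qRT-PCR, normalized to ACTB/GAPDH/POLR2A; bidirectional fit versus DMSO.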

[9] = read-out: CFLAR gene, CFLAR (gene 8837); assay: LTEA_HepaRG_CFLAR: Life Technologies and Expression Analysis (LTEA) Assay for CFLAR gene using HepaRG (AID 2283455); conditions: mRNA level, 48 h; actives raise or lower the signal
In short: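 qRT-PCR read-out (Fluidigm/TaqMan) of CFLAR mRNA, normalized to three housekeeping genes, in differentiated human HepaRG cells after 48 h chemical exposure; 8-point half-log series from 100 uM in 0.5% DMSO; bidirectional curve fitting versus DMSO.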

[10] = read-out: Forkhead box O1 (FOXO1), FOXO1 (gene 2308); assay: LTEA_HepaRG_FOXO1: Life Technologies and Expression Analysis (LTEA) Assay for Forkhead box O1 (FOXO1) using HepaRG (AID 2283456); conditions: mRNA level, 48 h; actives raise or lower the signal
In short: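 HepaRG, 48 h exposure, 8-pt half-log series from 100 uM in 0.5% DMSO, duplicates; Fluidigm qRT-PCR mRNA, housekeeping-normalised; bidirectional fit vs DMSO baseline.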

Measured: AC50

Fatty acid synthase (Homo sapiens), sequence (P49327 whole entry, looked up): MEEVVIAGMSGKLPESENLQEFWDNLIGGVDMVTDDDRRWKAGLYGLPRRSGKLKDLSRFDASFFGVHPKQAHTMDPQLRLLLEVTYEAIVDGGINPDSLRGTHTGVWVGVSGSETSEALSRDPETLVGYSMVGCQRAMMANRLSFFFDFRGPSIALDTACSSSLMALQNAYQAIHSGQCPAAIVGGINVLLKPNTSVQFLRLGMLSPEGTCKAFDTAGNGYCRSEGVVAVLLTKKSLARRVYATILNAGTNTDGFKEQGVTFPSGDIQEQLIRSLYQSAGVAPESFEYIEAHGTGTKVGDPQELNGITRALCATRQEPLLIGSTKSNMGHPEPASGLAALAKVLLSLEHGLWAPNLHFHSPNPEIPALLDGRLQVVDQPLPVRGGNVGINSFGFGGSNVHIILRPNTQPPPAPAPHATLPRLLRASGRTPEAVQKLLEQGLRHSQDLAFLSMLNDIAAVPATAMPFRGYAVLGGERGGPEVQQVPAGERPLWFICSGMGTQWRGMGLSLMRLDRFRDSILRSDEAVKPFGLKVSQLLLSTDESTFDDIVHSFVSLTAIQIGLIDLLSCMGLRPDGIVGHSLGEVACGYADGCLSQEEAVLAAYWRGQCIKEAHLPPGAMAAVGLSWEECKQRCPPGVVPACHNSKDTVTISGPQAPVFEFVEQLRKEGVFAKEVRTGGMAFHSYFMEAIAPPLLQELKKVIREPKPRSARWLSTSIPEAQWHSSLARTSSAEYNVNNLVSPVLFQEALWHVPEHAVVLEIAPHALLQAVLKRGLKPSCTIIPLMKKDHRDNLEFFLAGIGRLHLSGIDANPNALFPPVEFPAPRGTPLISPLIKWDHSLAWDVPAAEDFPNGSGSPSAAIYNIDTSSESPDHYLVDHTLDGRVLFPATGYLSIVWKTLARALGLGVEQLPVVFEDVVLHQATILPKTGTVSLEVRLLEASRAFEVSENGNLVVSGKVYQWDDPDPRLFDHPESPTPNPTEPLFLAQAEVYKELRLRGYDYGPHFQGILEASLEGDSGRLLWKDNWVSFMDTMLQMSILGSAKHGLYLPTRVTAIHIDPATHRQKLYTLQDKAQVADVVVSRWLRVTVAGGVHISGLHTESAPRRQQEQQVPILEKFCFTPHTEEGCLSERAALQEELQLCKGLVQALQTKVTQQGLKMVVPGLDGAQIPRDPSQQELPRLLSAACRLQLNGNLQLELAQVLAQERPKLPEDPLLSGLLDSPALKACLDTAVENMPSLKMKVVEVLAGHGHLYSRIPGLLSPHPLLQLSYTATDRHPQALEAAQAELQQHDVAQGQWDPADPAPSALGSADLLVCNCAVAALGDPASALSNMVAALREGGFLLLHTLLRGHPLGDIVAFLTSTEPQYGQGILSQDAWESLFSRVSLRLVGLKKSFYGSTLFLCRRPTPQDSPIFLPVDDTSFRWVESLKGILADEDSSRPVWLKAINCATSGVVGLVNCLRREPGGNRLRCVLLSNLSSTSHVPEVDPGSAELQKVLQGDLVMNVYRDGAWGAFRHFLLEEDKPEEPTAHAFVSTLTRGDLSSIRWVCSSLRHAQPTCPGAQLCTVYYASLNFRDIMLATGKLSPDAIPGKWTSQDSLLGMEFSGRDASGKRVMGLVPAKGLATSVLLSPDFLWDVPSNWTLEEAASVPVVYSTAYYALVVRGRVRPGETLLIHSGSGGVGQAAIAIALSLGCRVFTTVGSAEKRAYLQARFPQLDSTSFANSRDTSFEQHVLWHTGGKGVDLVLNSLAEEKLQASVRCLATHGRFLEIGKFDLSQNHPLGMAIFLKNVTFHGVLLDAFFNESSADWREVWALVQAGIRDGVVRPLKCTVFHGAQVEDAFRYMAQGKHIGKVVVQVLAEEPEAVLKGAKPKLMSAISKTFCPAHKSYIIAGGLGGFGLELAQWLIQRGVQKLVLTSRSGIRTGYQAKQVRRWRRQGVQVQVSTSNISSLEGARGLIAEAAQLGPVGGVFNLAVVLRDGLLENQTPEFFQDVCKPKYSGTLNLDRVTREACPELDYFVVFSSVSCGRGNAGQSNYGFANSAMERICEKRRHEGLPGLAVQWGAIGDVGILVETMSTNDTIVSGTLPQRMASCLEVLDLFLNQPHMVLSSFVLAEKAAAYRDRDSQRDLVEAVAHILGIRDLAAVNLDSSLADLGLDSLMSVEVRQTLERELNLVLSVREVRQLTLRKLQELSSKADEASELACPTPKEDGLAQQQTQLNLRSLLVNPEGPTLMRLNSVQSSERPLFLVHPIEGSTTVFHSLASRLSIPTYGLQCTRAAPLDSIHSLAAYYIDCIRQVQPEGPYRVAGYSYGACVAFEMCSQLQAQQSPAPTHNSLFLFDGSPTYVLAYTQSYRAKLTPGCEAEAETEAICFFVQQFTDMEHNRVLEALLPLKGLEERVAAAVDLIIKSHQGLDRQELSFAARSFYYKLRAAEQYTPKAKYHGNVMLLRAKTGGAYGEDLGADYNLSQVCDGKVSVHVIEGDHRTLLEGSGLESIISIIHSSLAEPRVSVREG

CC(C)(C)c1cccc(O)c1
inactive: [1]

CCCCOCCOCCO
inactive: [2] | [3] | [4] | [5] | [6] | [7] | [9] | [10]
active: [8] 50 µM

OCCCO
inactive: [1]

C=C(C)C(N)=O
active: [8] 50 µM
inactive: [2] | [3] | [4] | [5] | [6] | [7] | [9] | [10]

CC(=N[Si](C)(C)C)O[Si](C)(C)C
inactive: [1]

CC=CC(=O)C1=C(C)C=CCC1(C)C
inactive: [1]

C[C@]12CC[C@@H]3c4ccc(O)cc4CC[C@H]3[C@@H]1CC[C@@H]2O
active: [4] 80.3 µM | [8] 66.1 µM
inactive: [2] | [3] | [5] | [6] | [7] | [9] | [10]

O=C(c1ccc(OCCN2CCCCC2)cc1)c1c(-c2ccc(O)cc2)sc2cc(O)ccc12
inactive: [2] | [3] | [4] | [8]
active: [5] 96.1 µM | [6] 50 µM | [7] 72.3 µM | [9] 65.4 µM | [10] 86 µM

CC/C(=C(\c1ccccc1)c1ccc(OCCN(C)C)cc1)c1ccccc1
active: [5] 28.1 µM and 38.6 µM | [6] 51.7 µM | [7] 27.9 µM and 33.7 µM | [8] 26.8 µM and 68.3 µM | [9] 64.9 µM and 93.4 µM | [10] 69.8 µM
inactive: [2] | [3] | [4] | [6] | [10]

COC(=O)c1ccc(C(=O)OC)cc1
inactive: [2] | [3] | [4] | [5] | [6] | [7] | [9] | [10]
active: [8] 65.1 µM

C#C[C@]1(O)CC[C@H]2[C@@H]3CCc4cc(O)ccc4[C@H]3CC[C@@]21C
inactive: [2] | [3] | [4] | [5] | [6] | [7] | [8] | [9] | [10]

— PubChem BioAssay (EPA / NIEHS)
